Screening data: PubChem, The Scripps Research Institute Molecular Screening Center
DAX1 inh-1 = DAX1 (NR0B1) inhibitors, primary screen, cell-based, HEK293, Gal4-DAX1, luciferase luminescence; actives 0.99% (n = 340,000); AID 504766, 2011; HEK293 Gal4-DAX1 luciferase reporter; inhibition, % at 6.75 µM; Nuclear receptor subfamily 0 group B member 1 (Homo sapiens), P51843;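 active = inhibition above the mean over all tested compounds plus 3 SD, cut at about 4.2% in these data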;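 also: 0% = DAX1-transfected cells with DMSO and 100% = empty-vector control cells with DMSO; inhibition shows as a rise in luminescence from relieved DAX1 repression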
Wee1 degr inh = Wee1 degradation inhibitors, primary screen, cell-based, HeLa, Wee1K328M-luciferase, luminescence; Wee1-like protein kinase (Homo sapiens), P30291; HeLa Luc-Wee1K328M stability; 100% = proteasome inhibitor MG132 effect; reporter increase, % at 5 µM; actives 1.2% (n = 220,000);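 active = activation above the mean of all tested compounds plus 3 SD, set per screening run, cut at about 8.8% in these data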;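 also: cells exposed to compound for 20 h before luminescence read; 0% = DMSO alone and 100% = MG132 at 30 µM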
Target sequence (P30291 whole entry K328M): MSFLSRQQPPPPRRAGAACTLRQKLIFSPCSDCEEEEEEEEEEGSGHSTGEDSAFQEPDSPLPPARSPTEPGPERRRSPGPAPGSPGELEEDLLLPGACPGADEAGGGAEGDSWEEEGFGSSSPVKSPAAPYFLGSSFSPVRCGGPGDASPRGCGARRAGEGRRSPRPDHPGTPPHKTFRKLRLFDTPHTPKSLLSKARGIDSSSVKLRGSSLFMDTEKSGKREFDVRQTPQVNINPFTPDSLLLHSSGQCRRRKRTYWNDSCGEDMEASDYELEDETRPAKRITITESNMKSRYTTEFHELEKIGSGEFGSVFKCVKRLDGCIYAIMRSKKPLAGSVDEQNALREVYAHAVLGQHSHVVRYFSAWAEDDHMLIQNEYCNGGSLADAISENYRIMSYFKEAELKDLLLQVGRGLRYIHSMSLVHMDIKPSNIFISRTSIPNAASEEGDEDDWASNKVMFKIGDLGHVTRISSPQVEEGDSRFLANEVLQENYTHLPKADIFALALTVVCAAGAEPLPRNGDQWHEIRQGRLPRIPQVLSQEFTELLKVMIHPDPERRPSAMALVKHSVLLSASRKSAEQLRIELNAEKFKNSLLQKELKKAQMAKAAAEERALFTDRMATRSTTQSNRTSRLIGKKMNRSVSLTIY
DAX1 inh-2 = DAX1 (NR0B1) inhibitors on StAR promoter, primary screen, cell-based, luminescence, SF-1 (NR5A1), full-length DAX-1. HEK293T StAR-luciferase reporter, SF-1/DAX-1 repression relief. inhibition, % at 6.8 µM. actives 1.1% (n = 370,000);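 active = inhibition above the mean over all tested compounds plus 3 SD, cut at about 3.6% in these data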;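 also: 0% = DAX-1 cells with DMSO and 100% = cells lacking DAX-1 with DMSO; higher inhibition means more luminescence from relief of DAX-1 repression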
ssDAF-12 act = S. stercoralis DAF-12 nuclear receptor activators, primary screen, cell-based, luminescence, HEK293, GRIP1 co-expression, lit1-tk-luc; AID 652126, 2013; Nuclear hormone receptor DAF-12 (Strongyloides stercoralis); actives 1% (n = 370,000); activation, % at 6.8 µM; HEK293 ssDAF-12/GRIP1 lit1-tk-luc reporter; % of 3 µM dafachronic acid response;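 active = activation above the mean over all tested compounds plus 3 SD, cut at about 0.9% in these data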;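 also: 0% = DMSO-only wells and 100% = 3 µM delta7-dafachronic acid wells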
hcDAF-12 act = H. contortus DAF-12 nuclear receptor activators, primary screen, cell-based, luminescence, HEK293, lit1-tk-luc reporter | HEK293 hcDAF-12 lit1-tk-luc reporter; 0% DMSO, 100% Δ7-dafachronic acid | actives 1.4% (n = 370,000) | activation, % at 6.8 µM;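 active = activation above the mean of all tested compounds plus 3 SD, cut at about 5.5% in these data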;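 also: 100% = response to 3 µM Δ7-dafachronic acid high control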
hgDAF12 agonist = H. glycines DAF-12 receptor agonists, primary screen, cell-based, luminescence, HEK293, GAL4 fusion, UAS-luciferase. Nuclear hormone receptor DAF-12 (Heterodera glycines), GAL4 fusion. HEK293 GAL4-hgDAF12 UAS-luciferase reporter, agonist luminescence; normalized to butyrate control. activation, % at 6.8 µM. actives 1.8% (n = 370,000). AID 687014, 2013;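 active = activation above a cutoff set at the mean of all screened compounds plus 3 SD, cut at about 10% in these data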;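 also: 0% = DMSO wells and 100% = sodium butyrate wells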
* = called active by the depositor; . = not tested or not shown. The list is not random: actives were taken first. Their share in the collection is about 4.6%.

SMILES	DAX1 inh-1	Wee1 degr inh	DAX1 inh-2	ssDAF-12 act	hcDAF-12 act	hgDAF12 agonist
CCCS(=O)(=O)NC(=O)C1(C)CCN(C(=O)c2ccc(F)c(Cl)c2)C1 (centres undefined)	.	.	0	-2	1	0
CCC/C=C/c1ccc(CN2C(C)C(=O)N(Cc3cn(CCC4OCCCO4)nn3)CCS2(=O)=O)cc1 (centres undefined)	0	.	1	-1	-1	1
OC(COc1ccc2ccccc2c1)CN1CCN(c2ccc(F)cc2)CC1 (centres undefined)	6.9*	3	0	0	0	0
CN(C(=O)COC(=O)c1ccc2ccccc2n1)C1CCCCC1	1	.	1	2.1*	1	0
O=C(c1ccccc1)N1CC[C@H]2[C@H](CCCN2Cc2cc(F)cc(F)c2)C1	.	.	-1	-2	-2	3
O=C(COC(=O)Cc1ccccc1[N+](=O)[O-])NCc1ccccc1Cl	0	0	-1	-1	0	2
OC(c1ccccc1)(c1ccccc1)C1CCN(CCCOc2cccc(F)c2)CC1	.	.	0	-1	1	3
COc1ccc(Oc2cccc3c2S(=O)(=O)N(C2CC2)C[C@@H](COCc2ccccc2)O3)cc1	.	.	-1	-2	-2	-2
CC(C)NC(=S)Nc1ccc2[nH]c(=O)[nH]c2c1	4.5*	7	0	-1	-2	3
COc1ccc2c(c1OC)C(=O)N(c1ccc(C)cc1)C2	6.2*	2	3	-1	4	12*
Cc1cccc2sc(NC(=O)c3ccc(OCC4CCCO4)cc3)nc12 (centres undefined)	0	5	2	-1	2	13*
CC1CCN(Cc2ccc(NC(=O)CC3Oc4ccccc4NC3=O)cc2)CC1 (centres undefined)	6.2*	-3	0	0	3	1
COc1ccc(NC(=O)NNC(=O)CCC(=O)Nc2ccccc2Cl)cc1	8.3*	2	0	-2	-1	0
Cc1cccc2sc(NC(=O)CCn3cccc3)nc12	-1	-1	0	-1	0	12*
COC(=O)C1CN(Cc2cn(Cc3ccc(F)cc3)nn2)CCS(=O)(=O)N1Cc1ccc(F)cc1 (centres undefined)	.	.	-1	-1	-1	-1
CC(NC(=O)Cn1cc(Br)c([N+](=O)[O-])n1)c1ccccc1 (centres undefined)	4.3*	.	0	-1	1	-2
CC(=O)Nc1ccc(C(C#N)=Cc2ccc(N(C)CCC#N)cc2)cc1	0	.	-3	-1	-5	0
CC(C)(C)c1ccc(C(=O)NN2C(=O)CSC2=S)cc1	2	11*	1	-2	-1	1
COc1ccc(-c2noc(CCC(=O)Nc3cccc(C(=O)NC4CC4)c3)n2)cc1OC	0	.	-1	-2	0	1
Cc1ccc(C(CC(=O)N2CCNCC2)c2ccccc2)c(O)c1C (centres undefined)	2	.	0	-1	4	-2
COc1ccccc1Cc1c(-c2ccc(C#N)cc2)nc2ccc(Br)cn12	.	.	0	-1	6.0*	4
Cc1ccc(CSc2cc(C)[nH]c(=O)n2)cc1	1	.	0	-1	0	1
CCOC(=O)c1ccc(NC(=O)Nc2nncs2)cc1	0	.	0	0	2	3
Cc1cc2c(cc1C)-n1nnnc1C(N(C)CCc1ccccc1)C(=O)N2 (centres undefined)	.	.	-1	0	-2	3
COc1ccc2[nH]c3c(c2c1)CCN1C(=O)C(CC(=O)NCCN2CCOCC2)C[C@H](C(=O)N2CCOCC2)[C@@]31C (some centres undefined)	0	.	0	-1	-1	3
SMILES	DAX1 inh-1	Wee1 degr inh	DAX1 inh-2	ssDAF-12 act	hcDAF-12 act	hgDAF12 agonist
COc1cccc(CNC(=O)[C@@H]2CCCN2C(=O)[C@H]2CCCCN2C(=O)c2cccc(OC)c2)c1	.	.	0	-1	3	0
Cc1ccc(NC(=O)C2CCN(S(=O)(=O)c3cccnc3)CC2)cc1C	0	.	-1	-1	-2	-3
Cc1cccc(NC(=O)c2cnc3sccn3c2=O)c1C	.	-1	3.9*	0	2	12*
NC(Cc1ccccc1)c1csc(Nc2ccc(C(=O)NCCCO)cn2)n1 (centres undefined)	.	.	1	-1	-2	1
Cn1c(=O)c2cc(NC(=O)NCCc3ccccc3)ccc2n1Cc1cccc(C(F)(F)F)c1	.	.	-4	-2	-2	-1
Cc1cccc(CCN2C(Nc3ccccc3)=NC[C@@H]2CC(C)C)c1	6.7*	.	0	-1	0	0
CC1CCN(CC(=O)NC(=O)NCc2ccccc2)CC1	-2	1	0	-2	-3	-1
Nc1[nH]n(-c2ccccc2)c(=O)c1N=Nc1ccccc1	3	3	1	1.3*	4	9
Cc1onc(-c2ccc(Cl)cc2Cl)c1-c1csc(N/N=C/c2ccccc2Cl)n1	1	9.7*	0	-1	2	2
Cc1ccc(CNc2ccc3c(c2)ncn3C(C)C)cc1	6.2*	2	2	-1	1	7
COc1cccc(NC(=O)CN(C)S(=O)(=O)/C=C/c2ccccc2)c1	2	.	-1	-1	-1	0
CCC(CC)NC(=O)O[C@H]1CC[C@@]23CCCN2C(=O)CCC[C@H]3C1	.	.	.	-1	0	0
O=C(c1cc2cc(Cl)ccc2[nH]1)N1CCN(C(=O)c2ccco2)CC1	0	.	1	0	5.9*	1
CC(=O)Nc1ccccc1P(=O)(c1ccccc1)c1ccccc1OC(C)=O (centres undefined)	4.5*	1	0	0	-1	-1
COc1ccc(/C=C/C(=O)Oc2cccc(/C=N/NC(=O)c3cccc(F)c3)c2)cc1	-1	14*	0	0	0	5
COc1ccc(S(=O)(=O)n2c(C)nc3ccccc32)cc1C	0	.	0	0	4	12*
CC(C)Cn1c2c(c(=O)[nH]c1=O)C(NS(=O)(=O)c1ccc(Cl)cc1)(C(F)(F)F)C(=O)N2 (centres undefined)	4.3*	3	0	-1	2	-2
Cc1cccc(NC(=O)/C(C#N)=C\c2ccc(C(=O)O)cc2)c1	-1	3	0	-1	-1	-2
CCN1CCCC1CNC(=O)c1cc2c(-c3cccc(OC)c3)nn(C)c2s1 (centres undefined)	0	-1	1	1	4	2
C[C@H]1Cn2cnc(C(=O)NCc3ccc(CNC(=O)OC(C)(C)C)cc3)c2C(=O)N1	0	.	0	-1	-2	-1
CC(Cc1ccco1)NC(=O)c1cccc(S(=O)(=O)N(C)C)c1 (centres undefined)	1	.	1	0	4	12*
Cc1ccc(C(=O)NC(C)CCc2ccccc2)cc1[N+](=O)[O-] (centres undefined)	-1	11*	-1	-1	-3	-1
